# High-throughput results: PubChem, several laboratories
# hgDAF-12 ag = agonists of H. glycines DAF-12 nuclear receptor; HEK293 GAL4-hgDAF12 UAS-luciferase reporter, agonist luminescence; normalized to butyrate control; activation, % at 6.8 µM; 370,000 tested, 1.8% active; AID 687014;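 active means activation above a cutoff set at the mean of all screened compounds plus 3 SD, cut at about 10% in these data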;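 further: 0% = DMSO wells and 100% = sodium butyrate wells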
# DAX1 inh-1 = blocks DAX1 repression of SF-1 activated StAR promoter | HEK293T StAR-luciferase reporter, SF-1/DAX-1 repression relief | inhibition, % at 6.8 µM | 370,000 tested, 1.1% active;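 active means inhibition above the mean over all tested compounds plus 3 SD, cut at about 3.6% in these data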;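 further: 0% = DAX-1 cells with DMSO and 100% = cells lacking DAX-1 with DMSO; higher inhibition means more luminescence from relief of DAX-1 repression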
# ssDAF-12 act = activators of S. stercoralis DAF-12 nuclear receptor; activation, % at 6.8 µM; HEK293 ssDAF-12/GRIP1 lit1-tk-luc reporter, luminescence; % of 3 µM dafachronic acid response; 370,000 tested, 1% active; AID 652126;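 active means activation above the mean over all tested compounds plus 3 SD, cut at about 0.9% in these data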;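 further: 0% = DMSO-only wells and 100% = 3 µM delta7-dafachronic acid wells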
# PolyA inhibitor = inhibitors of polyadenylation in S. cerevisiae; S. cerevisiae SKY197-pL101 polyadenylation reporter, beta-gal luminescence; efflux-impaired pdr1/pdr3 knockout yeast; score 100 = 6 SD above DMSO; 300,000 tested, 0.02% active; activity score, % at 12 µM;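 active means lowest replicate activity score at least 50, where 100 means six control SD above control mean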;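 further: yeast exposed to compound for 9 h at 30 °C; higher score means more reporter readthrough which indicates perturbed polyadenylation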
# hcDAF-12 act = activators of H. contortus DAF-12 nuclear receptor; 370,000 tested, 1.4% active; AID 652067; activation, % at 6.8 µM; HEK293 hcDAF-12 lit1-tk-luc reporter, luminescence; 0% DMSO, 100% Δ7-dafachronic acid;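 active means activation above the mean of all tested compounds plus 3 SD, cut at about 5.5% in these data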;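 further: 100% = response to 3 µM Δ7-dafachronic acid high control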
# DAX1 inh-2 = inhibits human nuclear receptor DAX1; HEK293 Gal4-DAX1 luciferase reporter, luminescence; inhibition, % at 6.75 µM; 340,000 tested, 0.99% active; AID 504766;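 active means inhibition above the mean over all tested compounds plus 3 SD, cut at about 4.2% in these data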;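 further: 0% = DAX1-transfected cells with DMSO and 100% = empty-vector control cells with DMSO; inhibition shows as a rise in luminescence from relieved DAX1 repression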
# Target sequence (P51843 207-470 limits assumed): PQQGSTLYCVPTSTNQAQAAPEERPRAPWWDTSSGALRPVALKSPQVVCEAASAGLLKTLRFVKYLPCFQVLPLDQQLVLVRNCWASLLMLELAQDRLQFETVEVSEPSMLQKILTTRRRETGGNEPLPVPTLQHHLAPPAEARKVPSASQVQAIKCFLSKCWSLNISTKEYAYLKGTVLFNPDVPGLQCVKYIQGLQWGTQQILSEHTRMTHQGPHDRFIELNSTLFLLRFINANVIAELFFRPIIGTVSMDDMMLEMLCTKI
# * = called active by the depositor; . = not tested or not shown. Shown are actives, neighbours in structure and some others; about 4.1% of the full set was active somewhere.
SMILES,hgDAF-12 ag,DAX1 inh-1,ssDAF-12 act,PolyA inhibitor,hcDAF-12 act,DAX1 inh-2
O=C(CNC(=S)N(Cc1ccccc1)Cc1cccs1)NCc1ccc(F)cc1,-4,-1,-2,-11,6.4*,-1
Cc1nc2c(-c3ccc(Cl)cc3)cnn2c2c1CCC2,3,0,2.1*,-11,3,0
CCc1ccc(N(C(=O)Cn2nnc(-c3ccccc3)n2)C(C(=O)NC2CCCCC2)c2ccccn2)cc1 (stereo not given),3,0,0,19,6.5*,0
CC(C)(C)c1ccc(C(=O)Nc2cccc3c(=O)[nH][nH]c(=O)c23)cc1,-9,-2,-2,-6,-4,-4
CCOc1ccc(C(=O)N[C@H](C(=O)Nc2ccccc2OC)C(C)C)cc1,-1,0,-1,-10,-2,0
CCOC(=O)C1CCCN(C(=O)Cn2nc(C)n3c(cc4c(OC)cccc43)c2=O)C1 (stereo not given),-3,0,-1,13,-2,1
CCCc1cc(=O)[nH]c(SCc2nc3ccccc3s2)n1,3,1,0,5,6.0*,0
O=C(Nc1cccc(-c2nc3ccccc3s2)c1)c1cc(-n2cnnc2)ccc1Cl,.,.,.,-8,.,-1
COC1=C[C@H](C(=O)NCc2ccccn2)[C@H](C)[C@@H](c2ccccc2)CC1=O,1,-1,-1,.,1,.
O=C(CN1CCOc2ccccc21)NC1CC1,2,1,2.1*,10,6.5*,3
COc1ccccc1CNC1CCC12CCC(c1ccccc1)CC2 (stereo not given),-1,.,-1,.,-1,.
O=C(c1cnn2c(C(F)F)cc(-c3ccccc3)nc12)N1CCOCC1,0,0,-1,-11,-1,1
COc1cccc(-n2c(CN3CCN(c4cccc(C)c4)C(C)C3)nc3ccc([N+](=O)[O-])cc3c2=O)c1 (stereo not given),2,-1,-1,17,2,-2
Clc1cccc(-c2nc3c4ccccc4ccn3c2CC2CCCCC2)c1,3,2,1.1*,.,4,.
CCCCC(=O)NC(=O)NC(c1ccccc1)c1ccccc1,0,0,-1,-14,0,0
O=C(NCCSc1ccccc1)c1ccccc1Cl,15*,3,0,-1,1,1
CC(=O)c1ccc(N2Cc3ccccc3/C2=N\C(=O)Nc2ccc(Cl)cc2)cc1,12*,1,1,-2,2,2
Nc1nc(-c2cccc(F)c2)cs1,5,1,0.9*,-3,3,5.2*
O=C(NCCSc1ccccc1)c1ccccc1,12*,3,0,-3,5,3
CCOC(=O)Cn1c(-c2cccnc2)nc(-c2ccccc2)c1-c1ccccc1,2,-1,-1,-15,-3,-2
CCOC(=O)/C=C(\C)Sc1cc(O)c2ccccc2c1O,-4,-1,1,.,5.8*,-3
COc1ccccc1OCc1cc(C(=O)N2CCN(C)C(c3ccccc3)C2)no1 (stereo not given),7,4.2*,0,-8,2,2
CCOC(=O)C1=CCN(S(=O)(=O)c2cccc(Cl)c2)C1c1ccc(Cl)cc1 (stereo not given),-2,-1,-1,.,-1,.
O=C(c1ccccc1-c1nc(-c2ccc(F)cc2)no1)N1CCCC1,-2,-1,-1,-3,0,0
CC(NC(=O)C=Cc1ccco1)C(=O)NC(Cc1ccccc1)C(N)=O (stereo not given),5,0,-1,.,0,.
CCc1noc(C)c1C(=O)N(CC)CC(=O)Nc1ccccc1C(F)(F)F,1,1,-1,-5,0,1
Cc1cc(-n2c(C)cc(C(=O)CN3C(=O)NC4(CCCC4)C3=O)c2C)no1,2,0,-2,12,0,5.9*
O=C(NC1CC1)c1sc2cc(F)ccc2c1Cl,2,2,-1,.,1,1
